Measured values published in PubChem BioAssay (EPA / NIEHS).
Inconclusive results are not listed. Calls of active or inactive are those of the source. How the source made its calls: active means hit-call score of the fitted dose curve at least 0.9, where 1 is the maximum; inconclusive means response in the unintended direction; inactive means score below 0.9.

target: human Vitamin D Receptor (VDR), VDR (gene 7421) (UniProt P11473); assay: ATG_VDR_TRANS: Attagene TRANS-FACTORIAL HepG2 Assay for human Vitamin D Receptor (VDR) (AID 2283022)
Sequence (P11473 whole entry, looked up, the tested form may be a part): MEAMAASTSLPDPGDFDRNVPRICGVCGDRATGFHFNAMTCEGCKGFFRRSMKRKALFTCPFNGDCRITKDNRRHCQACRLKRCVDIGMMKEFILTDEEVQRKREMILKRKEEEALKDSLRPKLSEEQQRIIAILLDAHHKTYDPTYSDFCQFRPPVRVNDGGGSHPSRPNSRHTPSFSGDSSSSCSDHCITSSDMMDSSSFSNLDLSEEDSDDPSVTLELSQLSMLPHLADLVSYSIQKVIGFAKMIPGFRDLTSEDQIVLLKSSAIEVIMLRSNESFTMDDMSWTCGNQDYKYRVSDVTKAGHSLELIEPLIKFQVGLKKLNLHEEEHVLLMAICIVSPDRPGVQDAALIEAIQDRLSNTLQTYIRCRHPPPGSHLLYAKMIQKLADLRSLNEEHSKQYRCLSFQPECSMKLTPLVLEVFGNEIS
Summary of the method: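 Steps: transfect HepG2 with GAL4-UAS-driven reporter constructs; dose compounds 24 h; isolate RNA, reverse-transcribe, PCR-amplify with 6-FAM-labelled primer extension and HpaI digestion; quantify fragments by capillary electrophoresis relative to DMSO.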

outcome, inactive:
O=C(O)c1ccccc1Nc1cccc(C(F)(F)F)c1, CC(C)(C)c1ccc(N)cc1, CCCCCCCCO[C@@H]1O[C@H](CO)[C@@H](O)[C@H](O)[C@H]1O, FC(F)=C(F)OC(F)(F)C(F)(F)C(F)(F)F, Cc1cc(C)c(C)cc1C, C=CCCCCCCCCC(=O)OCCCC, CCCCCCCCCCOS(=O)(=O)O, CCCCCCCCCCCSCC(=O)O, Cc1ccc([N+](=O)[O-])cc1S(=O)(=O)O, CCC(C)OC(=O)c1ccc(O)cc1 (centres undefined), O=C(Nc1cccc(C(F)(F)F)c1)c1cc(Br)cc(Br)c1O, CC(C)=CCCC(C)C=O (centres undefined), C1=CCCC1, CCCCCCC1(C)CCC(=O)O1 (centres undefined), NC(CO)(CO)CO, CC(=O)OC(C)C, O=C1CCCCCN1SSN1CCCCCC1=O, CCN(CC#N)c1cccc(C)c1, O=CN1CCCCC1, CC(=O)Oc1ccc(C(C)=O)cc1, CC(=O)NS(=O)(=O)c1ccc(N)cc1, COCC(C)N (centres undefined), Cc1cccc(N(C)C(=S)Oc2ccc3ccccc3c2)c1, CCOC(=O)c1ccc(N(C)C)cc1, O=C1Nc2ccccc2C1(c1ccc(O)cc1)c1ccc(O)cc1, Nc1ncn([C@@H]2O[C@H](CO)[C@@H](O)[C@H]2O)c(=O)n1, CC=CC(=O)N(CC)c1ccccc1C, CCCCC(CC)COC(=O)c1ccccc1 (centres undefined), O=C(C(Cl)Cl)N1CCOC12CCCCC2, CC1(C)O[C@@H]2C[C@H]3[C@@H]4C[C@H](F)C5=CC(=O)CC[C@]5(C)[C@H]4[C@@H](O)C[C@]3(C)[C@]2(C(=O)CO)O1, N#CCc1ccc(Cl)cc1Cl, O=C(/C=C/C=C/c1ccc2c(c1)OCO2)N1CCCCC1, c1cc(C(c2ccc(OCC3CO3)cc2)C(c2ccc(OCC3CO3)cc2)c2ccc(OCC3CO3)cc2)ccc1OCC1CO1 (centres undefined), Cc1ccc(C(C)c2ccc(C)c(C)c2)cc1C
